# Assay results reported in PubChem BioAssay (NCI).
# About 83,000 compounds went through this panel and 20% of them were active in at least one assay; those are over-represented in the sample as a whole.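 Values shown are percent growth following 48 h exposure of cells in 96-well plates to a single concentration of compound; below 10 was considered active.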 Unmarked numbers belong to inactive results. Calls of active or inactive are those of the source.
# Tests used:
# Test in all cases: NCI-60 one-dose screen, 48 h (100 = growth as untreated, 0 = no growth, -100 = all killed)
# Details in all cases: 10 µM unless noted
# [1] = system: T-47D breast
# [2] = system: BT-549 breast
# [3] = system: MDA-MB-435 melanoma
# [4] = system: SW-620 colon
# [5] = system: MCF7 breast
# [6] = system: HCT-116 colon
# [7] = system: HCC-2998 colon
# [8] = system: KM12 colon
SMILES,growth [1],growth [2],growth [3],growth [4],growth [5],growth [6],growth [7],growth [8]
CCC(CC)N1C(=O)/C(=c2\sc3n(c2=O)C2C(NN=3)N(CC)C(=O)N2CC)c2ccccc21 (stereo not given),66.5%,78.6%,-8.32% (active),27.2%,15%,15.1%,21.7%,14.2%
COc1cnc2c(c1)C(=O)c1c-2n(CCCNCC2CC2)c(=O)c2cc(F)ccc12,-21.2% (active),-0.964% (active),10%,-29.6% (active),-8.09% (active),-79.7% (active),-41% (active),-8.57% (active)
COc1cc(/C=C/C(=O)c2ccc(NC(=O)COc3cccc4cccnc34)cc2)cc(OC)c1OC,90.2%,81.7%,88.3%,69.8%,20.6%,23.9%,112%,85.8%
CCCCCCCCCC[C@@H](C)[C@@H]1CC(=O)N[C@H]([C@@H](C)O)C(=O)N[C@@H](C)C(=O)N[C@H](C)C(=O)N[C@@H](CCC(N)=O)C(=O)N[C@H](Cc2ccc(O)cc2)C(=O)N[C@@H](C(C)CC)C(=O)O1 (stereo not given in full),28%,72.1%,75.3%,81.9%,38.9%,64.6%,68.3%,81.4%
Cc1cc(-c2ccc3nc(N)sc3c2)nc2ccc3[nH]ncc3c12,58.5%,33%,-44.2% (active),15.7%,21%,21.8%,66.3%,34.6%
O=C(/C=C/c1cccc(O)c1)c1ccc(O)cc1,62.6%,86.5%,65.5%,49.2%,37.3%,33.8%,110%,33.4%
CC(C)SC1=NC(=C(C(=N1)NC2=ClC=CC=C2)C#N)C3=CC=CC=C3,55%,110%,62.3%,50.5%,39.9%,27.9%,84.1%,79.3%
CN1CCN(c2ccc(NC(=O)Nc3ccc4c(ccn4-c4cccc(C(N)=O)n4)c3)cc2C(F)(F)F)CC1,80.6%,89.9%,-45.2% (active),-10.5% (active),10.7%,12.3%,63.4%,22%
O=C1/C(=C/c2ccc([N+](=O)[O-])cc2)SC(=Nc2ccccc2)N1Nc1ccccc1,56.2%,95.6%,71.1%,43.2%,44.1%,26.9%,85.3%,77.5%
C/C(=C(/C)C1CC1CCN(C(=O)c1ccccn1)S(=O)(=O)c1ccc(C)cc1)C1CCCCC1 (stereo not given),78.5%,120%,98.2%,103%,74.7%,90.1%,97.4%,98.6%
CN1CCN(c2nc(-c3cnc4ccccc4n3)cc3ccccc23)CC1,68.9%,85.7%,27.1%,11.5%,54.9%,21.4%,-26.4% (active),88.1%
Oc1ccc(CSc2nnc(-c3ccccc3)n2-c2ccccc2)c2cccnc12,10.1%,25.2%,13.9%,11.6%,3.8% (active),10.8%,26.9%,14.1%
CNC(=O)c1cc(Oc2ccc3nc(NC(=O)c4cc(C)cc(C)c4)sc3c2)ccn1,80.1%,11.6%,40.6%,92.7%,82%,32.9%,103%,91.3%
O=C(/C=C/Nc1ccc(S(=O)(=O)O)cc1)c1ccc(F)cc1,99.4%,119%,100%,94.8%,90%,107%,106%,104%
Cc1ccc(NC(=O)c2cc(/C=C/C(=O)NO)cc(C(F)(F)F)c2)cc1Nc1nccc(-c2cccnc2)n1,-5.93% (active),-15.3% (active),-2.82% (active),-38.8% (active),-17.5% (active),-12.9% (active),-0.0369% (active),16.4%
